Screening results as filed in PubChem.
In the library only some 0.4% were active in any assay of this set; here they are far more common.
TRPML1 ag: agonists of human TRPML1 channel; Q9GZU1; 410,000 compounds, 0.12% hits; AID 624414; TRPML1-expressing cells, Ca2+ dye fluorescence, FDSS; activation, % (no concentration beside the values); in the data active = activation above about 50%; inconclusive = mostly about 30% to 49%; also: 0% is about no effect
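In this qHTS format, compounds were pin-transferred onto Ca8-dye-loaded TRPML1-DL cells induced with Tet overnight, and intracellular Ca2+ fluorescence was recorded kinetically for 110 s after a 10 s baseline. A subsequent 4uM final 54-4 (EC80) addition followed by a second 110 s read served as the antagonist phase.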
TRPV1 PAM: human TRPV1 potentiation | potentiation, % at 8.33 µM | 320,000 compounds, 0.02% hits | TRPV1-expressing cells, Fluo-8 calcium influx, capsaicin EC20 potentiation; in the data active = potentiation above about 80%; inconclusive = between about 30% and that limit; also: 0% is about no effect
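Cells expressing TRPV1 were dye-loaded with Fluo-8 and read kinetically: 10 s baseline, 3 min after compound (agonist portion), then 2 min after EC20 capsaicin (allosteric enhancer portion). Calcium-bound dye fluorescence at 480/520 nm.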
USP1-UAF1 inh: USP1/UAF1 (human) deubiquitinase inhibition | O94782 | recombinant USP1/UAF1, Ub-Rhodamine cleavage fluorescence | Potency, µM (top dose mostly 57.1 µM), without a hit: at the highest dose activity change, negative = inhibition, actives largely listed as inhibitors | 390,000 compounds, 0.23% hits | AID 743255; active = well fitted inhibition curve with a large enough effect; inconclusive = small, poorly fitted or top-dose-only effect; inactive = no such curve, though single readings can be large or run the other way; also: potency is read from the fitted curve at half-maximal effect; % is scaled to controls: 0 for no effect and ±100 for the full control effect; nearly all actives have a fitted effect of over 60% in size
Target sequence (O94782 whole entry, looked up): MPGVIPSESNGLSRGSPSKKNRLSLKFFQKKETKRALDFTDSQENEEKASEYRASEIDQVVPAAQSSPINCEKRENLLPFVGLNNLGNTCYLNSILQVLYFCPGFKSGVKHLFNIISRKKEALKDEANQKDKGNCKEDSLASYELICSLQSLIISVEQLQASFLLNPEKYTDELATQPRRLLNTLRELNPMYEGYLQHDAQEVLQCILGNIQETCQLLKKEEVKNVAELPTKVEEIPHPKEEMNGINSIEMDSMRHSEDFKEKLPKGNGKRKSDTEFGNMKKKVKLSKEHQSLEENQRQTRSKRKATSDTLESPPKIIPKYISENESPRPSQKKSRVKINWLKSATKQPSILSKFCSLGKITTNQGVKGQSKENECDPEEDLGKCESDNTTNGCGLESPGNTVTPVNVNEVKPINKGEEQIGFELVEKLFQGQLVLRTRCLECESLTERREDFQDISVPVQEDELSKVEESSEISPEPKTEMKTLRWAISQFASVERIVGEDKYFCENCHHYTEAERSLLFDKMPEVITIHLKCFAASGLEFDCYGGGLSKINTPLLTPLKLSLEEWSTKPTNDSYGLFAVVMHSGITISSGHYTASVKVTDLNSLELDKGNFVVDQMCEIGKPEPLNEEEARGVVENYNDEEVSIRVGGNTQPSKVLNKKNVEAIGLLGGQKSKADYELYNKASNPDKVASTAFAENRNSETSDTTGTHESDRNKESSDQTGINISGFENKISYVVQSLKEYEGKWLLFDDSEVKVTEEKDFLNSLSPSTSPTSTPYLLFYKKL
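USP1/UAF1 complex (1 nM) preincubated 15 min at room temperature with compound, then Ub-Rho substrate (150 nM final) added. Kinetic fluorescence at 480/540 nm over 6 reads at 60 s intervals; 50 mM HEPES pH 7.8, 0.5 mM EDTA, 0.1 mg/ml BSA, 1 mM TCEP, 0.01% Tween-20.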
TRPV1 ag: activates the human vanilloid receptor TRPV1. Q8NER1. TRPV1-expressing cells, Fluo-8 calcium influx, agonist mode. activation, % at 8.33 µM. 320,000 compounds, 0.19% hits. AID 540275; in the data active = activation above about 80%; inconclusive = between about 30% and that limit; also: 0% is about no effect
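Cells expressing TRPV1 were dye-loaded with Fluo-8 and read kinetically: 10 s baseline, 3 min after compound (agonist portion), then 2 min after EC20 capsaicin (allosteric enhancer portion). Calcium-bound dye fluorescence at 480/520 nm.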
TRPML1 inh: human mucolipin-1 channel inhibition; Q9GZU1; TRPML1-inducible cells, Ca2+ dye fluorescence, FDSS; active compounds read low; inhibition of EC80 agonist-evoked calcium signal; activity change, negative = inhibition, % (test concentration not listed); 390,000 compounds, 0.02% hits; in the data active = activity change below about -50%; inconclusive = between about -30% and that limit;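 also: stimulus is agonist 54-4 at its EC80 concentration; % is scaled to controls: 0 for no effect and ±100 for the full control effect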
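Calcium fluorescence in TRPML1-DL cells induced overnight with Tet: a 110 s read after compound pin addition, then a 110 s antagonist read after challenge with 54-4 at 4 uM final (EC80).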
* = called active by the depositor; ? = inconclusive; . = no result given.

SMILES	TRPML1 ag	TRPV1 PAM	USP1-UAF1 inh	TRPV1 ag	TRPML1 inh
O=C(CSc1ncnc2c1nnn2Cc1ccccc1)NC1CCCCC1	0	-8	-21%	25	-5
COc1ccc(S(=O)(=O)N2CCc3cc4c(cc3C2C)OCCCO4)cc1 (stereo not given)	1	0	-20%	6	-51*
COc1ccccc1N1CCN(C2CCCN(C(=O)c3cc(C4CC4)on3)C2)CC1 (stereo not given)	1	-3	-22%	6	-61*
O=C(NCC(=O)N1CCN(c2ccccc2)CC1)c1ccc(Cl)cc1	0	1	-24%	2	-54*
COc1ccc(C(=O)Nc2cc3c4c(c2)C(C)C(=O)N4CCC3)c(OC)c1 (stereo not given)	1	-5	-10%	-1	-11
CN(C)c1cc(Cl)c2nonc2c1N	3	0	32µM*	-3	12
Cc1nc(NCCN2CCOCC2)c2oc3ccccc3c2n1	4	-3	-4%	0	8
C[n+]1c(-c2ccccc2)cc2c(=Cc3ccccc3)c3ccccc3n21	0	.	4µM*	.	-12
Cc1ccc(C(=O)NNC(=S)NC(=O)c2ccc(Cl)cc2)cc1	61*	.	-8%	.	-17
O=C(O)c1ccc(S(=O)(=O)/N=C2\C=C(Nc3ccccc3F)C(=O)c3ccccc32)cc1	2	28	2.5µM*	-1	6
CC(=O)Nc1sc2c(c1-c1nc3ccccc3s1)CCN(C(C)C)C2	10	-6	-36%	?	19
CCN(c1ccc(NC(=O)c2ccc(Cl)nc2)cc1)C(C)C	0	-11	-25%	84*	14
COc1cc2c(cc1O)[C@@H]1Cc3cc(O)c(OC)cc3[C@H](C2)N1C	0	27	?	2	44
O=C(NCCSCc1c(F)cccc1Cl)Nc1ccccc1	0	17	-14%	83*	10
O=C(c1cc(-c2ccc(Cl)c(Cl)c2)on1)N1CCOCC1	0	4	-25%	80*	6
O=C1Nc2ccccc2Cc2ccccc21	-1	.	-16%	.	-5
COc1cc(OC)c(-c2c3cc(O)c(=O)cc-3oc3cc(O)c(O)cc23)cc1OC	112*	-13	25µM*	104*	-10
Cc1ccc(S(=O)(=O)NC(=O)Nc2ccc(N(C)C)cc2)cc1	-1	-27	18µM*	15	-6
CCCCOc1ccc(C(=O)Nc2ccncc2)cc1	-1	-7	-9%	93*	-7
O=C(COC(=O)/C=C/c1cccc([N+](=O)[O-])c1)NCc1ccco1	3	4	-21%	5	-4
Cc1cc(O)c(Sc2ncn[nH]2)cc1NS(=O)(=O)c1ccc(Cl)cc1	0	0	-20%	11	-5
O=C(CNC(=O)c1ccccc1F)OC1CCOC1=O (stereo not given)	2	.	-4%	.	19
CCC(=O)N(CC)C1=C(O)c2ccccc2C(=O)C1=O	0	8	25µM*	-3	6
O=C(NCCc1ccc(O)c(O)c1)C1COc2ccccc2O1 (stereo not given)	1	-32	-11%	89*	3
O=C(Nc1ccc(Cl)cc1C(F)(F)F)c1cc(S(=O)(=O)N2CCOCC2)ccc1F	-1	.	-12%	.	9
SMILES	TRPML1 ag	TRPV1 PAM	USP1-UAF1 inh	TRPV1 ag	TRPML1 inh
COc1ccc(Cn2c(O)c(/C=N/NC(=O)c3cccnc3)c3ccccc3c2=O)cc1	18	23	32µM*	?	-4
CCC(C)Sc1cccc(-c2nc3cc(C)ccn3c2NCc2ccccc2)c1 (stereo not given)	1	14	?	93*	36
Cn1c(SCc2cccc3ccccc23)nnc1-c1ccco1	0	-8	-5%	2	-1
CC(=O)c1ccc(Nc2nc(C)nc3c2oc2ccccc23)cc1	.	7	.	?	.
CCOC(=O)C(Cc1ccccc1)C(=O)Nc1ccc(N(CC)CC)cc1 (stereo not given)	2	-1	-21%	1	13
CN(C)c1ccc(/C=C/C(=O)c2ccc(O)cc2)cc1	87*	.	25µM*	.	-20
Cn1nnc(NC(=O)c2cccs2)n1	0	2	-7%	0	-7
O=C1C(Nc2cccc(O)c2)=C(N2CCCCC2)C(=O)c2ccccc21	1	-3	?	11	-8
COc1cc(C(=O)NCC(c2ccco2)N(C)C)cc(OC)c1OC (stereo not given)	1	5	-3%	-1	-3
C=CCOc1ccc(C(=O)Nc2ccc(OCC)cc2)cc1	-1	-12	-12%	23	-5
Cc1ccnc(N/C=C(\C#N)c2nc(-c3cccc(Br)c3)cs2)c1	14	14	22µM*	-5	-2
COCCCNc1c2c3c(cccc3[nH]c1=O)C(=O)c1ccccc1-2	113*	9	4.5µM*	2	-18
CN(C)c1ccc(N=Cc2cccn2C)cc1	3	?	-20%	0	16
O=C(NC1(O)C(=O)c2ccccc2C1=O)c1ccc(C(F)(F)F)cc1	1	-2	16µM*	-2	-23
O=C(N/N=C/c1c(O)n(Cc2ccccc2)c(=O)c2ccccc12)c1cccnc1	11	7	25µM*	8	-5
CC[n+]1c(/C=C/C=C/N(C(C)=O)c2ccccc2)sc2cc(OC)ccc21	17	0	28µM*	9	-11
Cc1onc(-c2ccccc2)c1C(=O)NNC(=S)NC(=O)c1ccc(Cl)cc1Cl	91*	-36	-15%	?	18
CCOC(=O)c1c2c(n(Cc3ccccc3)c1C)C(=O)C(=O)c1ccccc1-2	1	.	2.5µM*	.	?
CCCCOC(=O)Nc1ccc(C(C)C)cc1	11	-1	-14%	81*	-21
Cc1onc(-c2ccccc2)c1C(=O)NNC(=S)NC(=O)c1ccc(Br)cc1	?	-8	2%	7	24
CN(C)c1ccc(/C=C/C(=O)c2cccnc2)cc1	115*	-4	28µM*	85*	-25
N#C/C(=C/c1ccc(Cl)cc1)c1nc(-c2ccc(Br)cc2)cs1	1	.	-3%	.	0
O=C(Nc1ccc(F)cc1)N1CCCN(c2nccc(C(F)(F)F)n2)CC1	0	-14	-10%	?	15
C/C(=N/NC(=O)c1cccnc1)C1=C(O)CC(C)(C)CC1=O	1	3	-10%	-9	-4
